Bioassay records as filed in PubChem.
PDI turbidity: inhibitors of human PDI, primary screen, biochemical, turbidity, single point, plate reader; PDI insulin aggregation turbidity, A650, 90 min; 350,000 tested, 0.052% active; Protein disulfide-isomerase (Homo sapiens), P07237; inhibition, % at 10 µM;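 active = mean inhibition across replicates of 30% or more, whatever share of single replicates reach that level; inconclusive = mean inhibition below 30% while every single replicate reaches 30%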
ERp5 block: inhibitors of ERp5-driven insulin aggregation, primary screen, biochemical, turbidity, absorbance 650 nm, single point; Protein disulfide-isomerase A6 (Homo sapiens), Q15084; 90 min; inhibition, % at 9.99 µM; 350,000 tested, 0.05% active;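 active = mean replicate inhibition above about 25%, with every replicate also reaching it, limit read from the data, passing the limit was not always enough; inconclusive = only one of those two criteria met; inactive = neither criterion met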
DENV2 CPE rescue: inhibitors of DENV2 cytopathic effect, primary screen, cell-based, plate reader, single concentration. CPE inhibition, % at 9.99 µM. AID 651640, 2012. DENV2-infected cells, cytopathic effect rescue. 350,000 tested, 1.7% active; in the data active = CPE inhibition above about 20%, passing the limit was not always enough; inconclusive = no clear call, values can overlap the other calls; tested in BHK-21 cells;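 also: 0% = median of neutral control wells and 100% = median of positive control wells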
ERAP1 HTS inh: human ERAP1 aminopeptidase inhibitors, primary screen, biochemical, single point, plate reader. 340,000 tested, 0.15% active. inhibition, % at 10.7 µM. Endoplasmic reticulum aminopeptidase 1 (Homo sapiens), Q9NZ08. recombinant ERAP1, Leu-AMC fluorescence, 60 min. AID 652197, 2013;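 active = mean replicate inhibition of at least 30%, or all replicates individually reaching that 30% level; inactive = mean below 30% and not every replicate reaching it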;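 also: 0% = neutral control wells and 100% = L-leucinethiol positive control wells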
AF4-AF9 inh: inhibitors of AF4 peptide binding to AF9, primary screen, biochemical, AlphaScreen, biotin-AF4 peptide, FLAG-AF9, single point; Protein AF-9 (Homo sapiens), P42568; inhibition, % at 10 µM; 350,000 tested, 0.47% active;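 active = every replicate reaching a set inhibition limit, whatever the replicate mean, cut at about 25% in these data; inconclusive = mean inhibition reaches that limit but some replicates miss it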;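 also: 0% = plate neutral control median and 100% = total signal loss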
Target sequence (P42568 whole entry, looked up): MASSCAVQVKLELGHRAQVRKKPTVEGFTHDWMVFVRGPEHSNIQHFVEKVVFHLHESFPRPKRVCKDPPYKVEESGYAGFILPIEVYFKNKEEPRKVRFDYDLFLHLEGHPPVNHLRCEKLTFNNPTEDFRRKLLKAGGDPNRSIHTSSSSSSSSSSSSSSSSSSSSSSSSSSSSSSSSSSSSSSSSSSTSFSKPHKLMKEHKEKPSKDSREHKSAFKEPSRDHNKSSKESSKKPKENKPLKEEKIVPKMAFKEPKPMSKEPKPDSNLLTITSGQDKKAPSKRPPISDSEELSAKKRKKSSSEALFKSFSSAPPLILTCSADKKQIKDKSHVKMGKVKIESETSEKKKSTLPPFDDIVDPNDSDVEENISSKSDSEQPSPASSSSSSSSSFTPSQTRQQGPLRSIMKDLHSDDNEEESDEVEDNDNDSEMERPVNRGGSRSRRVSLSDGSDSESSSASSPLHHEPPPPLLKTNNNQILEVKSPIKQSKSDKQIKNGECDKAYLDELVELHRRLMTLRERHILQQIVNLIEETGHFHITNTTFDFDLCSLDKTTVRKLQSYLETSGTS
* hit, by the source's call; ! = not active in a repeat. Only some compounds are listed: those with a hit (about 1.8% of all), similar ones and a draw of the others.

Screening O=C(Cc1ccccn1)N1CC(=O)N2[C@H](CO)[C@H](c3ccc(C#CC4CC4)cc3)[C@@H]2C1 returned ERp5 block 5, DENV2 CPE rescue 40*, ERAP1 HTS inh 2 and AF4-AF9 inh -2.
Screening CCNC(=O)c1cc2c(c(-c3cccc(-c4cncnc4)c3)n1)[C@@H](CCO)N(C(C)=O)C2 returned ERp5 block -1, DENV2 CPE rescue 40*!, ERAP1 HTS inh 1 and AF4-AF9 inh -22.
Screening Cc1nnc2ccc(N3CCN(c4cccc(C(F)(F)F)c4)CC3)nn12 returned PDI turbidity 6, ERp5 block -3, DENV2 CPE rescue 2, ERAP1 HTS inh 3 and AF4-AF9 inh 51*.
Screening C[C@@H]1CN([C@H](C)CO)C(=O)c2cc(NC(=O)Nc3ccc(C(F)(F)F)cc3)ccc2O[C@H]1CN(C)S(=O)(=O)c1ccccc1 returned PDI turbidity 4, ERp5 block 6, DENV2 CPE rescue 33*, ERAP1 HTS inh -6 and AF4-AF9 inh 0.
Screening COc1ccc(S(=O)(=O)N(C)C[C@H]2OCCCC[C@H](C)Oc3ccc(NS(C)(=O)=O)cc3C(=O)N([C@H](C)CO)C[C@@H]2C)cc1 returned ERp5 block -1, DENV2 CPE rescue 20*, ERAP1 HTS inh -1 and AF4-AF9 inh 2.
Screening O=C(CC1CC1)N1CC(=O)N2[C@@H](CO)[C@@H](c3ccc(-c4ccccc4)cc3)[C@@H]2C1 returned ERp5 block -2, DENV2 CPE rescue 11, ERAP1 HTS inh -1 and AF4-AF9 inh -9.
Screening COc1ccccc1N1CCN(C2CCCN(C(=O)c3cccc(-c4ccco4)c3)C2)CC1 (stereo unspecified) returned PDI turbidity 5, ERp5 block -13, DENV2 CPE rescue 44*, ERAP1 HTS inh 0 and AF4-AF9 inh 11.
For CC(C)NC(=O)Nc1ccc2c(c1)C(=O)N([C@@H](C)CO)C[C@@H](C)[C@@H](CN(C)C(=O)Nc1ccc3c(c1)OCO3)O2 the results were ERp5 block 4, DENV2 CPE rescue 7, ERAP1 HTS inh 5 and AF4-AF9 inh -3.
For CC(C)C#Cc1cnc2c(c1)C(=O)N([C@H](C)CO)C[C@@H](C)[C@@H](CN(C)Cc1cncnc1)O2 the results were ERp5 block -2, DENV2 CPE rescue -3, ERAP1 HTS inh 8 and AF4-AF9 inh -4.
`COC(=O)[C@H]1[C@H](CO)[C@H]2Cn3c(ccc(C4=CCCC4)c3=O)[C@H]2N1CC1CCOCC1` gave ERp5 block 3, DENV2 CPE rescue 71*, ERAP1 HTS inh 1 and AF4-AF9 inh -2.
Screening Cc1cc(C(=O)Nc2ccc3c(c2)C(=O)N(C)[C@H]2CC[C@@H](CC(=O)N[C@@H](C)c4ccccc4)O[C@H]2CO3)no1 returned ERp5 block 4, DENV2 CPE rescue 97*, ERAP1 HTS inh -4 and AF4-AF9 inh 1.
COCC#Cc1ccc2c(c1)O[C@@H](CN(C)CC1CCOCC1)[C@H](C)CN([C@H](C)CO)S2(=O)=O was read as ERp5 block 5, DENV2 CPE rescue -4, ERAP1 HTS inh -1 and AF4-AF9 inh -4.
Screening COc1ccc(Cl)cc1-c1cc(C(=O)Nc2ccccc2)[nH]n1 returned PDI turbidity -7, ERp5 block -2, DENV2 CPE rescue -4, ERAP1 HTS inh 2 and AF4-AF9 inh -2.
`CC(c1nnc(SCC(=O)N(C)C2CCS(=O)(=O)C2)n1-c1ccccc1)N(C)C` (stereo unspecified) gave PDI turbidity 7, ERp5 block -3, DENV2 CPE rescue 2, ERAP1 HTS inh 0 and AF4-AF9 inh 34*.
Screening O=C(NCCc1ccccc1)c1cc(-c2ccccc2)c(N2CCOCC2)s1 returned ERp5 block -1, DENV2 CPE rescue -1, ERAP1 HTS inh 2 and AF4-AF9 inh 0.
For C[C@@H]1CN([C@@H](C)CO)C(=O)c2cccc(NS(C)(=O)=O)c2O[C@H]1CN(C)C(=O)Nc1ccc2c(c1)OCO2 the results were ERp5 block 2, DENV2 CPE rescue -13, ERAP1 HTS inh 1 and AF4-AF9 inh -2.
CNC[C@H]1OCCCC[C@H](C)Oc2ccc(NS(=O)(=O)c3c(C)noc3C)cc2C(=O)N([C@H](C)CO)C[C@H]1C was read as DENV2 CPE rescue -9.
Screening N#CC[C@H](c1ccccc1)N1CCN(Cc2ccccc2)CCC1=O returned PDI turbidity -2, ERp5 block 10, DENV2 CPE rescue 60*, ERAP1 HTS inh 3 and AF4-AF9 inh 0.
